This note sets out measurements from PMC13423814.

EIF4A3, P38919, sequence (P38919 whole entry): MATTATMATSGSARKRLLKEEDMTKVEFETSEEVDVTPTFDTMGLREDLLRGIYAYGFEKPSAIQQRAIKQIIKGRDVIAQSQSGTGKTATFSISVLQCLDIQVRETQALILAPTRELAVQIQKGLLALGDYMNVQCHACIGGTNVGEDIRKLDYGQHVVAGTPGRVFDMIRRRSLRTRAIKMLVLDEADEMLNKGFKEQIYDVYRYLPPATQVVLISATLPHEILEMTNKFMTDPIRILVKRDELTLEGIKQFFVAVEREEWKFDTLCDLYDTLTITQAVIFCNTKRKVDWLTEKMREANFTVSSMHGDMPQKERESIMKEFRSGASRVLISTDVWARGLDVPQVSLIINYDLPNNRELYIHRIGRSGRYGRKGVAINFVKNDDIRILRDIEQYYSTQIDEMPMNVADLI
DDX39B, Q13838, sequence (Q13838 whole entry): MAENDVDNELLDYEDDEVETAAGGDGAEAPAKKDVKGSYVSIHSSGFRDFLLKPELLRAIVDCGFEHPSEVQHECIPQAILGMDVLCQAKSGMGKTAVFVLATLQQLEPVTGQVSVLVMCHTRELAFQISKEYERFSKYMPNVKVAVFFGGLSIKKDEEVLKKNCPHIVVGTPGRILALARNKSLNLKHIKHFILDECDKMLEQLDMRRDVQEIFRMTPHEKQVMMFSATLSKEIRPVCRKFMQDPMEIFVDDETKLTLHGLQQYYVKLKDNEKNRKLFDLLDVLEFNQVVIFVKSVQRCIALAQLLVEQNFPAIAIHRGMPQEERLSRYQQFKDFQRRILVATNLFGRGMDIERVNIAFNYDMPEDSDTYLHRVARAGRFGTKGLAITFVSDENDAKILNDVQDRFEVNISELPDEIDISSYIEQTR
DDX39A, O00148, sequence (O00148 whole entry): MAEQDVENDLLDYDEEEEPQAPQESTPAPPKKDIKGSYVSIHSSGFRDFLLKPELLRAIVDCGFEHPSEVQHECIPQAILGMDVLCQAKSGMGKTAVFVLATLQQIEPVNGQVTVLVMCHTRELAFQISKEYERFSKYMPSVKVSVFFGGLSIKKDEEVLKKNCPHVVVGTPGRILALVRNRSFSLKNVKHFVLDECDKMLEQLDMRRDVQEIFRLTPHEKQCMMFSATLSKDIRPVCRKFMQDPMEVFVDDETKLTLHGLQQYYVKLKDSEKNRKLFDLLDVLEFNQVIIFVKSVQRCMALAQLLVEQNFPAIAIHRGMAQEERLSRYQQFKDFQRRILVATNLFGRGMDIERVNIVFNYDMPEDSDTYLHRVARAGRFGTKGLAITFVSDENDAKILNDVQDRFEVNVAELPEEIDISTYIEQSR

For the experiment, the target named is CHTOP (UniProt Q9Y3Y2). As to conditions: DSSO, in cells.
CHTOP, sequence (Q9Y3Y2 whole entry): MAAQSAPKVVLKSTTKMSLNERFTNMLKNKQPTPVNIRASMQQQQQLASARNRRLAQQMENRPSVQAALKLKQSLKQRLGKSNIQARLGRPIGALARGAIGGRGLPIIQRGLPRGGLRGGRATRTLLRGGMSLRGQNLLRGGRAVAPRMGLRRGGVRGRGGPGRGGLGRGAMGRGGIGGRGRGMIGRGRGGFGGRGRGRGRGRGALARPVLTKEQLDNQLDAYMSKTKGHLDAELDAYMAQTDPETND
For EIF4A3, P38919, the cross-linked residues result is reported as “K152 - K81”.
For the substance DDX39B, Q13838, the cross-linked residues result is “K188 - K226”.
As for DDX39A, O00148, the entry is “K187 - S225”.
